# Assay results: PubChem BioAssay (NCI)
# Compounds without any hit were thinned out: in the full panel of roughly 83,000, 20% have a hit.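 The test compound was applied at a single concentration to cells in 96-well plates for 48 hours, and percent growth was recorded.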 The source made the active and inactive calls. How the source made its calls: active means growth percent below 10; inactive means the rest.
# System: HOP-62 NSCLC
# Experiment: NCI-60 one-dose screen, 48 h (100 = growth as untreated, 0 = no growth, -100 = all killed)
# Conditions: 10 µM unless noted
row,SMILES,growth
1,O=c1[nH]c2cc(Cl)c(Cl)cc2o1,96.8% (inactive)
2,CC(COC(=O)c1ccccc1)N1CC2CCC(C1)O2 (stereo not drawn),95.1% (inactive)
3,CC[C@H](Nc1nc(C)nc(N)c1C#N)c1nc2cccc(NCc3ccc(C(=O)NO)cc3)c2c(=O)n1-c1ccccc1,10.1% (inactive)
4,Cc1cc(NC(=O)C2c3ccccc3C(=O)N(CC(C)C)C2c2cccs2)no1 (stereo not drawn),43.8% (inactive)
5,Clc1ccc2c(c1)-n1cccc1C(c1ccc3ccccc3c1)=NC2,101% (inactive)
6,CCC1CCc2nc3sc(C(=O)Nc4cccc(F)c4)c(N)c3cc2C1 (stereo not drawn),74.1% (inactive)
7,CCn1c(CN2CCN(Cc3ccccc3)CC2)nc2cc(NC(=O)c3cccs3)ccc21,-81.6% (active)
8,CCN(CC)CCCNc1cccc2c(C)cc(OC)nc12,98.8% (inactive)
9,COc1ccc(-c2cn(-c3cccc(C(=O)/C=C/c4ccc(O)c(OC)c4)c3)c(=O)[nH]2)cc1,113% (inactive)
10,COc1ccc(/C=c2\c(=O)n(-c3ccccc3)c3nn4c(n23)=NNC42CCCCC2)cc1,87.7% (inactive)
11,CCNC(=S)N(Cc1ccccc1)Cc1ccccc1,94.5% (inactive)
12,CCCCCCCCCCCCCCCc1cc(O)ccc1[N+](=O)[O-],96% (inactive)
13,COC1=CC(c2ccc[nH]2)=N/C1=C\c1[nH]c(C)c(C(=O)CCCCCCCCC(=O)O[C@H]2CC[C@H]3C4CCc5cc(O)ccc5C4CC[C@]23C)c1C (stereo partly drawn),50.7% (inactive)
14,CCc1oc2ccccc2c1C(=O)c1cc(I)c(O)c(I)c1,108% (inactive)
15,Cc1ccc(N=CNN=C(N)N)cc1,102% (inactive)
16,CCCCN(CCCC)CCCN=c1nc2c(c(N)n1-c1ccccc1)c(=S)n(-c1ccccc1)c(=S)n2-c1ccccc1,-99.6% (active)
17,[Ag].[Ag].[NH-]S(=O)(=O)c1ccc(N=Nc2cc(N=Nc3ccc(S([NH-])(=O)=O)cc3)c3c(NC(=O)C(Cl)Cl)cccc3c2OC(=O)C(Cl)Cl)cc1.[c-]1nccs1.[c-]1nccs1,78.9% (inactive)
18,COc1cc(NCCCCC(C)N)c2nccc(C)c2c1 (stereo not drawn),78.3% (inactive)
19,COC(=O)C(C)NC1=C(Cl)C(=O)C(NC(C)C(=O)OC)=C(Cl)C1=O (stereo not drawn),98.7% (inactive)
20,COc1cc2nccc(Oc3ccc(NC(=O)C4(C(=O)Nc5ccc(F)cc5)CC4)cc3)c2cc1OC(=O)c1ccc(N)cc1,11.7% (inactive)
21,O=C(NO)c1ccc(NCc2csc3ccccc23)cc1,65.3% (inactive)
22,COc1ccc2[nH]c(O)c(/C=c3/ccc4c(c3)N=C(c3ccc(F)cc3)N=4)c2c1,34.2% (inactive)
23,CCN(CC)CCCC(C)N/C(c1cccc(OC)c1)=c1\c(=O)[nH]n(-c2c3ccccc3nc3ccccc23)c(=O)\c1=C(/NC(C)CCCN(CC)CC)c1cccc(OC)c1 (stereo not drawn),-22.5% (active)
